{"source": "paper PMC7862700", "about": "“An all-to-all approach to the identification of sequence-specific readers for epigenetic DNA modifications on cytosine”", "assay_in_all_cases": "DAPPL (digital affinity profiling via proximity ligation, sequencing); 10 mM Tris-HCl pH 7.5, 50 mM NaCl, 1 mM DTT, 4% glycerol, room temperature, 30 min; GST-TFs on glutathione beads, 16-mer random dsDNA library, 0.1% formaldehyde crosslink after washing; high values mean tight binding", "conditions_in_all_cases": "protein: recombinant; tags: N-terminal GST; dsDNA, one strand shown", "key": {"FLI1": {"biological_target": "T1, FLI1 (Homo sapiens, UniProt Q01543 1-452)", "T1 sequence": "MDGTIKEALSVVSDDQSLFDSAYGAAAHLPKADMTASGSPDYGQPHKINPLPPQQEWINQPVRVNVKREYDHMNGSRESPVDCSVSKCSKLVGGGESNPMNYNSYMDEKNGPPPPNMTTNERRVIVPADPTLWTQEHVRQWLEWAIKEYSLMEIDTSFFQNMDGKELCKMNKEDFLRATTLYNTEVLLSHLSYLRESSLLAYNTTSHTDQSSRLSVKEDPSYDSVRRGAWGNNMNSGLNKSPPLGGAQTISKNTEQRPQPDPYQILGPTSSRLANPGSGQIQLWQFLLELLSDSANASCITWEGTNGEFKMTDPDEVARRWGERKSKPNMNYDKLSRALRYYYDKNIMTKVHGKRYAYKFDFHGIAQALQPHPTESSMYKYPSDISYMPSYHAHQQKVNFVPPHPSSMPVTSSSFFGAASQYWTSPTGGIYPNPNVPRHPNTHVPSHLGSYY", "method_in_brief": "(§1)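 Human transcription factors fused to GST were expressed in yeast, captured on glutathione beads, given DNA barcodes and pooled with a GST-only negative control. Pools were incubated with 200 nmole of a 16-mer random double-stranded DNA library in Tris/NaCl/DTT/glycerol buffer at room temperature for 30 min. They were then washed, crosslinked with 0.1% formaldehyde, proximity-ligated (BsaI/T4 ligase, 1 h, 37 °C), PCR-amplified and sequenced on an Illumina NextSeq500. Binding signal is each 6-mer's read frequency for a factor divided by its frequency for the GST control.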"}, "GABPA": {"biological_target": "T2, GABPA (Homo sapiens, UniProt Q06546 1-454)", "T2 sequence": "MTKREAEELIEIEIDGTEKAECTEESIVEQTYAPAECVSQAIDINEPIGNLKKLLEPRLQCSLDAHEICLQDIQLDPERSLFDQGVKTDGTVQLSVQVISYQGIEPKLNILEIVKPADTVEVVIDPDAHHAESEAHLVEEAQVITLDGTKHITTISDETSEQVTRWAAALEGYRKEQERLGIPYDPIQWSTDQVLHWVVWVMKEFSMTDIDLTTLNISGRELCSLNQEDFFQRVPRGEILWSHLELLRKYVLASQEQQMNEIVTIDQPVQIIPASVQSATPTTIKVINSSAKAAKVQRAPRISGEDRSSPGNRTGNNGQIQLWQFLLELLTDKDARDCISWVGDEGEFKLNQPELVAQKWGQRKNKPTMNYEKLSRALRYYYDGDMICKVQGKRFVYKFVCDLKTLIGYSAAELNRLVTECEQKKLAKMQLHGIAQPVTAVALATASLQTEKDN", "method_in_brief": "as §1"}, "ERG": {"biological_target": "T3, ERG (Homo sapiens, UniProt P11308 1-479)", "T3 sequence": "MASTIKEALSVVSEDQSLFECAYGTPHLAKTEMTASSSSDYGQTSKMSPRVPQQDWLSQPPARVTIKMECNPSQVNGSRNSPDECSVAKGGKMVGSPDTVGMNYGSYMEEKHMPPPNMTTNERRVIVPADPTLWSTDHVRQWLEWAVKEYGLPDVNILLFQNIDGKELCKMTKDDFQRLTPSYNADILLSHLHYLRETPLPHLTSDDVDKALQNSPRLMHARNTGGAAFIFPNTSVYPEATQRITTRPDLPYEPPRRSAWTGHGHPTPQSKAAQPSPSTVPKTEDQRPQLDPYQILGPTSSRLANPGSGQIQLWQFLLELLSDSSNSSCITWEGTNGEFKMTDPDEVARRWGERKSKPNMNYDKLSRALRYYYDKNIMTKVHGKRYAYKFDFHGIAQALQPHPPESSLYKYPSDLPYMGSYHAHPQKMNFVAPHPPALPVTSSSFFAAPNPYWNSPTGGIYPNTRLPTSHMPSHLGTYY", "method_in_brief": "as §1"}, "ELF1": {"biological_target": "ELF1 (Homo sapiens, UniProt P32519 1-619)", "sequence (P32519 whole entry)": "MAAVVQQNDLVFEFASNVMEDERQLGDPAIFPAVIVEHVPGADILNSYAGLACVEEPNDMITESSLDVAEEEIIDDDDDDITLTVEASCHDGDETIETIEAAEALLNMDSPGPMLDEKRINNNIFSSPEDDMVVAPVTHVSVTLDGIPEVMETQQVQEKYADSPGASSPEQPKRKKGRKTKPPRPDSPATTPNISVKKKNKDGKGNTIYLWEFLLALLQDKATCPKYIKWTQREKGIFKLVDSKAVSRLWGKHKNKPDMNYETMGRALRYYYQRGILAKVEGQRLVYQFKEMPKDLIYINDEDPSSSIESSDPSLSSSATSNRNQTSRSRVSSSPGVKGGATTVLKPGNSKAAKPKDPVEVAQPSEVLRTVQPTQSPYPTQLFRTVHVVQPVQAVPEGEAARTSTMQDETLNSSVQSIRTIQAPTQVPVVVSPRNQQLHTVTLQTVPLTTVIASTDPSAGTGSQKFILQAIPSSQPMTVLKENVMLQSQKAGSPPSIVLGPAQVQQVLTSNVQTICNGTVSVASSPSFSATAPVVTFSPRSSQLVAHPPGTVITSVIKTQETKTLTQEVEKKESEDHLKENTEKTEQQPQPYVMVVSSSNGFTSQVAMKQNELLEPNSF", "method_in_brief": "as §1"}, "SPIB": {"biological_target": "SPIB (Homo sapiens, UniProt Q01892 1-262)", "sequence (Q01892 whole entry)": "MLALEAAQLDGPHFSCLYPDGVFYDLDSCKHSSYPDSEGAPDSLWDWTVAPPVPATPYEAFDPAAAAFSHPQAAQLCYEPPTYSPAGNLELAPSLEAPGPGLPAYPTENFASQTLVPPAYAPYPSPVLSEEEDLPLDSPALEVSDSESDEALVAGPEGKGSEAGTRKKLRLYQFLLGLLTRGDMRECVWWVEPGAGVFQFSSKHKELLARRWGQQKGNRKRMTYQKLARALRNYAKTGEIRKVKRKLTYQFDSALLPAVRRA", "method_in_brief": "as §1"}, "ELK3": {"biological_target": "T4, ELK3 (Homo sapiens, UniProt P41970 1-407)", "T4 sequence": "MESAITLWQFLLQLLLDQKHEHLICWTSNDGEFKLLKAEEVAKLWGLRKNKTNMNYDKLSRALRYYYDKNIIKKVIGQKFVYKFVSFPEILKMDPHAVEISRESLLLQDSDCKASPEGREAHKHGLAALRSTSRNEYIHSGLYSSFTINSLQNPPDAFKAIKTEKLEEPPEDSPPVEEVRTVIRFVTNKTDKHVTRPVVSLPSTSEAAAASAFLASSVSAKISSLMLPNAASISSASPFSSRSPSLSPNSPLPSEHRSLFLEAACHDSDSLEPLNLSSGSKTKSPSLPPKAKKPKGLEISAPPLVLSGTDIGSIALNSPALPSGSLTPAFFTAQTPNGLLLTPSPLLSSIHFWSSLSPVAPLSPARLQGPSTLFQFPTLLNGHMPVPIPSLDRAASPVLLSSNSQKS", "method_in_brief": "as §1"}, "ETV2": {"biological_target": "T5, ETV2 (Homo sapiens, UniProt O00321 1-342)", "T5 sequence": "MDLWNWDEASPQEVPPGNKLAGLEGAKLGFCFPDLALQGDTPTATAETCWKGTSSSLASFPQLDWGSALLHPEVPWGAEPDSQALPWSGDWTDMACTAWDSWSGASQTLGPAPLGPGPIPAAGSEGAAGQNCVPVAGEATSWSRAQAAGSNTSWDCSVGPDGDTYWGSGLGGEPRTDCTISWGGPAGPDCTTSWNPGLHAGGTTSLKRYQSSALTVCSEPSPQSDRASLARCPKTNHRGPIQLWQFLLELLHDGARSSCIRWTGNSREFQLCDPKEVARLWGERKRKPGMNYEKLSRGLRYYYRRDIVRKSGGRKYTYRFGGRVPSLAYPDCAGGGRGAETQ", "method_in_brief": "as §1"}, "ELF3": {"biological_target": "T6, ELF3 (Homo sapiens, UniProt P78545 1-371)", "T6 sequence": "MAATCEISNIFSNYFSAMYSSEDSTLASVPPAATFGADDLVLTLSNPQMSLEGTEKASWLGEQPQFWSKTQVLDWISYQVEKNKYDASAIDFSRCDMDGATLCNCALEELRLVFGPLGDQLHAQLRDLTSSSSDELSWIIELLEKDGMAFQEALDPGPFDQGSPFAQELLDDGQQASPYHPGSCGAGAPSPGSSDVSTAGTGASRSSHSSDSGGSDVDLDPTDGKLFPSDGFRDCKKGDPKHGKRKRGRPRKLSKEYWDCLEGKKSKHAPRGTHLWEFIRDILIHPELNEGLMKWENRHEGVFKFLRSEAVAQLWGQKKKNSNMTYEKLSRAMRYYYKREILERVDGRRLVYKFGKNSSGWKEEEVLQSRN", "method_in_brief": "as §1"}, "ETV1": {"biological_target": "ETV1 (Homo sapiens, UniProt P50549 1-477)", "sequence (P50549 whole entry)": "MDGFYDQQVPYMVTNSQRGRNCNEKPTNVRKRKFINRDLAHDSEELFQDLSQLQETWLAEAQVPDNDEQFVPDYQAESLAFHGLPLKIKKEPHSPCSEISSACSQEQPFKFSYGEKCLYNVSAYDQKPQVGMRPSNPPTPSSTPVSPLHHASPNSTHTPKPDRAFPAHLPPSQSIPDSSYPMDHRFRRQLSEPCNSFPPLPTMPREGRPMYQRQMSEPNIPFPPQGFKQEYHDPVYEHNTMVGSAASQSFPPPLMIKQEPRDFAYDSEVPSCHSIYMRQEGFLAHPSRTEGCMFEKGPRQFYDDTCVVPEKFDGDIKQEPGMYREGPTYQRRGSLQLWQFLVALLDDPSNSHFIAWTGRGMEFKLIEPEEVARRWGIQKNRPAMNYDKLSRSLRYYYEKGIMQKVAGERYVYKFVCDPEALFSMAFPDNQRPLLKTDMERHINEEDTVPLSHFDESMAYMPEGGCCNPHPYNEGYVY", "method_in_brief": "as §1"}, "ERF": {"biological_target": "T7, ERF (Homo sapiens, UniProt P50548 1-548)", "T7 sequence": "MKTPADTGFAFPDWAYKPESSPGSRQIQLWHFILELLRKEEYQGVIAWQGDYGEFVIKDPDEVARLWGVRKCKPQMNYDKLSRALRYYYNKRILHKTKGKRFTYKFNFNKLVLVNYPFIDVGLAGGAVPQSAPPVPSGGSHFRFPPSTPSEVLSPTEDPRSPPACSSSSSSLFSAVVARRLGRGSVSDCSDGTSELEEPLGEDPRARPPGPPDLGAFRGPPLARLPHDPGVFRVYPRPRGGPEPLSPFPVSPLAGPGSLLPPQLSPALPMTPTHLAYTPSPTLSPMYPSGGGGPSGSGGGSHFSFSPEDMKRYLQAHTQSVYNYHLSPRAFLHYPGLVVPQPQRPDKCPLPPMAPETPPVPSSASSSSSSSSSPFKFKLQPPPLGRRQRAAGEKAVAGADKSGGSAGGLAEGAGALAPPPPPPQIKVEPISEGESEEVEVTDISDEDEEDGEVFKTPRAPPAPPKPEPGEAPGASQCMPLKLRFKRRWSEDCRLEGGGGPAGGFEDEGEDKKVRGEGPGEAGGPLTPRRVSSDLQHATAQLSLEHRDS", "method_in_brief": "as §1"}, "ETV3L": {"biological_target": "T8, ETV3L (Homo sapiens, UniProt Q6ZN32 1-361)", "T8 sequence": "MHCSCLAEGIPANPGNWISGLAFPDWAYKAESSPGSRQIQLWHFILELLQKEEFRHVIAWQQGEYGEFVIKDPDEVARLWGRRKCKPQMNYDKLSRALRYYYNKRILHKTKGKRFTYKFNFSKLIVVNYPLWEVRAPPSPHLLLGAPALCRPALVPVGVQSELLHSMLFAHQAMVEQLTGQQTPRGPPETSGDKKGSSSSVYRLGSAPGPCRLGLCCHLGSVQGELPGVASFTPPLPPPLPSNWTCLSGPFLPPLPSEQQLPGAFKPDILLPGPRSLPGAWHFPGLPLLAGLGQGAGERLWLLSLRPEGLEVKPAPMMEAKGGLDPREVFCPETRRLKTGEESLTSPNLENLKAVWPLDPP", "method_in_brief": "as §1"}, "ETV3": {"biological_target": "T9, ETV3 (Homo sapiens, UniProt P41162-2 1-143)", "T9 sequence": "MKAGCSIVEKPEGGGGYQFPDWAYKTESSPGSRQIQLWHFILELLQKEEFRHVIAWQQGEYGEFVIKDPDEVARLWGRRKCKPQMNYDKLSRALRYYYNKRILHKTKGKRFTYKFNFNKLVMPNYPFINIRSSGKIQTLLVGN", "method_in_brief": "as §1"}, "ETV6": {"biological_target": "ETV6 (Homo sapiens, UniProt P41212 1-452)", "sequence (P41212 whole entry)": "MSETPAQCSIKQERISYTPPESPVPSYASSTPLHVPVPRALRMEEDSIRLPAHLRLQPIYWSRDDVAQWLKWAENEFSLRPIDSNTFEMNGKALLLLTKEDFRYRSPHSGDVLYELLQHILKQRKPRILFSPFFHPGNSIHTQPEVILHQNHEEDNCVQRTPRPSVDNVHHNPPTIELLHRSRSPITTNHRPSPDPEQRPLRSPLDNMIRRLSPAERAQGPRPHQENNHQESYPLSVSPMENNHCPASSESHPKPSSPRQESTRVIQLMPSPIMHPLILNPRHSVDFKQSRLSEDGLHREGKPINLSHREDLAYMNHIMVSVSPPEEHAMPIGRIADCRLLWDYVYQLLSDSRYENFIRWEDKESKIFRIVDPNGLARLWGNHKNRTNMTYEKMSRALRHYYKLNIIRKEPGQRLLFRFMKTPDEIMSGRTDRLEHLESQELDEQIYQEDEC", "method_in_brief": "as §1"}}}
{"sequence": "TCTGGA", "values": [{"measurement": "binding signal", "setting": "FLI1", "result": "1.02 fold enrichment (6-mer frequency, TF over GST control)"}, {"measurement": "binding signal", "setting": "GABPA", "result": "1.05 fold enrichment (6-mer frequency, TF over GST control)"}, {"measurement": "binding signal", "setting": "ERG", "result": "1.04 fold enrichment (6-mer frequency, TF over GST control)"}, {"measurement": "binding signal", "setting": "ELF1", "result": "1.01 fold enrichment (6-mer frequency, TF over GST control)"}, {"measurement": "binding signal", "setting": "SPIB", "result": "1.01 fold enrichment (6-mer frequency, TF over GST control)"}, {"measurement": "binding signal", "setting": "ELK3", "result": "1.2 fold enrichment (6-mer frequency, TF over GST control)"}, {"measurement": "binding signal", "setting": "ETV2", "result": "1.15 fold enrichment (6-mer frequency, TF over GST control)"}, {"measurement": "binding signal", "setting": "ELF3", "result": "1.06 fold enrichment (6-mer frequency, TF over GST control)"}, {"measurement": "binding signal", "setting": "ETV1", "result": "1.2 fold enrichment (6-mer frequency, TF over GST control)"}, {"measurement": "binding signal", "setting": "ERF", "result": "1.06 fold enrichment (6-mer frequency, TF over GST control)"}, {"measurement": "binding signal", "setting": "ETV3L", "result": "1.1 fold enrichment (6-mer frequency, TF over GST control)"}, {"measurement": "binding signal", "setting": "ETV3", "result": "1.05 fold enrichment (6-mer frequency, TF over GST control)"}, {"measurement": "binding signal", "setting": "ETV6", "result": "1.07 fold enrichment (6-mer frequency, TF over GST control)"}]}
